D1 PAM = Potentiators of Human D1 Dopamine Receptor: qHTS. HEK293 TREx D1 cells, calcium flux, dopamine EC20 potentiation. potentiation, % at 10 µM. D(1A) dopamine receptor (Homo sapiens), P21728. 360,000 compounds, 0.036% hits. AID 504651, 2011; in the data active = potentiation above about 30%; also: 0% is about no effect
D1 antagonist = Antagonist of Human D 1 Dopamine Receptor: qHTS; HEK293 TREx D1 cells, calcium flux, dopamine EC80; hits give low values; AID 504652, 2011; 360,000 compounds, 3.2% hits; activity change, negative = inhibition, % at 10 µM; D(1A) dopamine receptor (Homo sapiens), P21728; in the data active = activity change below about -30%; also: % is scaled to controls: 0 for no effect and ±100 for the full control effect
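Tetracycline-induced HEK293 T-REx cells with force-coupled D1 receptor were loaded with a no-wash calcium dye. Compound was added after a 10 s baseline and read kinetically for 180 s; EC80 dopamine was then added and calcium flux followed another 180 s.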
DRD3 agonist = qHTS of D3 Dopamine Receptor Agonist: qHTS; D(3) dopamine receptor (Homo sapiens), P35462; D3R DiscoveRx beta-arrestin cells, luminescence, 90 min; max activation, %; 410,000 compounds, 0.58% hits; AID 652048, 2013; in the data active = max activation above about 30%; also: 0% is about no effect
Target sequence (P35462 whole entry, looked up): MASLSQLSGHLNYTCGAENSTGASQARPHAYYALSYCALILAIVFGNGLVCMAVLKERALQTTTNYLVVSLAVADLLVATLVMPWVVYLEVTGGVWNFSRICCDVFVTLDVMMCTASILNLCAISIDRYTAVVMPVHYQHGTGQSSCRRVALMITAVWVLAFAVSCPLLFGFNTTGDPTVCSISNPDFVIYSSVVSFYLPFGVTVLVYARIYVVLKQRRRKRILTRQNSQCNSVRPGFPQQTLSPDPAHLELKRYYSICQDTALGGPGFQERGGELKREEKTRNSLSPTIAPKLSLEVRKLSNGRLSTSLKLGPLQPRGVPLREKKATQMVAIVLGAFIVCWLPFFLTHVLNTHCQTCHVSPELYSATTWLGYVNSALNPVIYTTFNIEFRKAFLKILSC
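Agonist-mode cell screen: cells plated at 1500/well and incubated overnight at 37 °C, then exposed to library compounds for 90 min at 37 °C. Detection reagent was added for 30–60 min at room temperature, and luminescence was read.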
D1 ag = Allosteric Agonists of the Human D1 Dopamine Receptor: qHTS. D(1A) dopamine receptor (Homo sapiens), P21728. HEK293 T-REx D1 cells, calcium flux, agonist mode. activation, % at 2 µM. 360,000 compounds, 1% hits; in the data active = activation above about 30%; also: 0% is about no effect
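Inducible HEK293 T-REx D1 cells, force-coupled to calcium signalling, were plated at 4000 cells/well with tetracycline and held overnight at 30 C. After no-wash calcium dye loading, compound-evoked calcium rise over 180 s flagged agonists.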
D3 antag = qHTS of D3 Dopamine Receptor Antagonist: qHTS; D(3) dopamine receptor (Homo sapiens), P35462; D3R cells, DiscoveRx beta-arrestin luminescence, antagonist mode; hits give low values; max response, negative = inhibition, %; 360,000 compounds, 2.5% hits; AID 652054, 2013; in the data active = max response below about -50%; inconclusive = no clear call, values can overlap the other calls; also: % is scaled to controls: 0 for no effect and ±100 for the full control effect
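Cells expressing the human receptor were seeded at 1500 cells/well, incubated overnight at 37 degrees C in 5% CO2, then exposed to library compounds with dopamine controls for 90 minutes at 37 degrees C before luminescent detection.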
* marks the source's active call; other numbers are inactive results; ? = inconclusive; / = no result shown. Shown are actives, neighbours in structure and some others; about 6.1% of the full set was active somewhere.

SMILES	D1 PAM	D1 antagonist	DRD3 agonist	D1 ag	D3 antag
Cc1c(Cl)cccc1NC(=O)Cn1cnc2nc3c(cc2c1=O)CCCC3	-1	13	-8	1	/
Cc1cc(C)cc(OCc2nc(-c3cccnc3)no2)c1	-1	-30*	-9	3	12
CCN(CC)CCNc1ccnc2cc(Cl)ccc12	-1	2	-30	3	-80*
CCC(=O)OC(OP(=O)(CCCCc1ccccc1)CC(=O)N1C[C@H](C2CCCCC2)C[C@H]1C(=O)O)C(C)C (some centres not stated)	/	/	12	/	/
CCN(CC)CCCNC(=O)C1c2ccccc2C(=O)N(CCOC)C1c1ccc(F)cc1 (configuration not stated)	8	13	3	0	4
O=C(N/N=C/c1cc([N+](=O)[O-])ccc1O)C12CC3CC(CC(C3)C1)C2	-6	7	-28	4	-93*
O=C(CSc1ncc2c(n1)-c1ccccc1N(Cc1ccc(F)cc1)S2(=O)=O)NCc1ccccc1	0	-1	9	2	/
COc1ccc(C2CC(c3ccc4ccccc4c3)=NN2C(=O)CNC2CCCCC2)cc1 (configuration not stated)	1	17	1	32*	-4
CCN(CC)S(=O)(=O)c1cc(C(=O)Nc2ccncc2)ccc1Cl	-7	-31*	-12	20	-14
Cc1ccc(C(C)NC(=S)NCc2ccc(F)cc2)cc1C (configuration not stated)	-6	-31*	4	8	1
CCN(CC)C(=O)c1sc2nc(-c3cccs3)cc(-c3cccs3)c2c1N	3	-14	3	7	1
Cc1cccc(C)c1-n1nnnc1C(c1ccccc1OC(F)(F)F)N1CCN(C/C=C/c2ccccc2)CC1 (configuration not stated)	/	/	-8	/	-95*
O=C1C(=C(I)I)c2ccccc2-c2ccccc21	/	/	-35	/	-100*
CCN(CC)c1ccc(/C=C(\C#N)c2ccccn2)cc1	-2	-87*	-10	35*	-13
COc1ccc(S(=O)(=O)NC2CCN(C#N)CC2)cc1	-1	-11	/	0	/
CCOC(=O)c1cccc(NC(=O)CSc2ncc3c(n2)-c2ccc(Cl)cc2N(Cc2ccccc2)S3(=O)=O)c1	0	-75*	-13	7	/
C[C@H]1C[C@H]2[C@@H]3CCC4=CC(=O)C=C[C@]4(C)[C@@]3(F)[C@@H](O)C[C@]2(C)[C@@]1(O)C(=O)CCl	/	/	-17	/	/
Cc1ccc(-c2nc(C)sc2CC(=O)OCC(=O)Nc2ccc(F)c(Cl)c2)cc1	/	/	0	/	0
Cc1cccc(C(=O)NC(=S)NCc2ccccc2)c1	/	/	-4	/	-29
COC(=O)CN(C(=O)CSc1nnc(-c2cccc(OC)c2)o1)c1ccc(OC)cc1	3	0	-3	3	0
Cc1ccc(C)c(N2CCN(CCCNC(=O)CCn3c(=O)c4cccn4c4cccnc43)CC2)c1	-7	-21	-8	0	?
Cc1ccc(C(=O)c2ccc(C)cc2)cc1	-4	1	2	2	23
OCC(O)CN1CCN(c2ccccc2)CC1 (configuration not stated)	2	13	-21	3	-18
Cc1ccc(C(C(=O)NC2CCCCC2)N(Cc2ccccc2)C(=O)Cc2c[nH]c3ccccc23)o1 (configuration not stated)	-6	-82*	1	2	2
O=[N+]([O-])c1ccc(OCC(O)CNCCNc2nccc(C(F)(F)F)n2)cc1 (configuration not stated)	-1	-5	-15	5	-84*
SMILES	D1 PAM	D1 antagonist	DRD3 agonist	D1 ag	D3 antag
CCN1CCN(S(=O)(=O)c2ccc(Cl)c(C(=O)Nc3ccccc3N3CCOCC3)c2)CC1	-4	-3	-1	2	5
Cc1nn(CCCC(=O)Nc2cc(Oc3ccc(F)cc3)cc([N+](=O)[O-])c2)c(C)c1[N+](=O)[O-]	-3	-36*	4	9	-12
Clc1ccccc1Cn1nnc(-c2ccccc2)n1	-12	-35*	-10	18	-14
CCN1CCN(c2ccccc2NC(=O)C(C)Oc2ccc(C(C)=O)cc2)CC1 (configuration not stated)	-4	-49*	-21	0	5
Cc1ccn2c(CNCCCn3cccn3)c(C(=O)N3CCCCCC3)nc2c1	-2	0	-15	3	-58*
O=C(C1CCC(=O)N(C2CC2)C1)N1CCC(Oc2cccc(F)c2)CC1 (configuration not stated)	-6	-37*	-9	-1	-9
Cc1cc(C)cc(NC(=O)Cn2nnc(C(=O)NCc3ccc4c(c3)OCO4)c2N)c1	-6	-32*	-6	5	-1
CC(=O)N1CCN(c2cc(N3CCCC3)c(F)cc2[N+](=O)[O-])CC1	-2	-14	-20	1	-8
CC(C)(Oc1ccc(CCNC(=O)c2ccc(-c3ccccc3)o2)cc1)C(=O)O	-8	-2	1	3	4
COc1cccc(OC)c1OCCNCC1COc2ccccc2O1 (configuration not stated)	/	/	-84	/	-94*
COc1ccccc1NS(=O)(=O)c1ccc(Cl)c(NC(=S)NC(=O)C2CCCC2)c1	-3	-9	-4	2	-25
CN1C[C@@H]2C(c3ccccc3)C3(c4cccnc4)CC2(C3)[C@H]1c1ccccc1 (some centres not stated)	-1	-39*	3	2	-21
CCOc1ccc(C(=O)Cn2c(=O)n3nc(CCn4nc(C)cc4C)nc3c3cc(OC)c(OC)cc32)cc1	1	-13	6	-1	/
CN(Cc1ccccc1)c1nc2c(S(=O)(=O)c3ccccc3)nnn2c2ccsc12	-1	-3	-15	1	/
CCC12CN3CC(C)(CN(C1)C3c1ccccc1C)C2=O (configuration not stated)	-1	11	6	3	/
Cn1cc(/C=N/n2cnc3scc(-c4ccccc4)c3c2=O)c2ccccc21	-6	-44*	1	3	11
Cc1ccc(S(=O)(=O)NCC(=O)Nc2ccc(C(F)(F)F)cc2)cc1	-1	5	35*	5	18
Cc1ccccc1NC(=O)C1CCCN(C(=O)Nc2ccc(F)cc2)C1 (configuration not stated)	-10	12	8	0	9
COc1ccccc1CNC(=O)C1CCN(C2=NS(=O)(=O)C(c3ccc(C)c(C)c3)=C2C)CC1	-8	2	-11	7	/
Cc1cc(/C=C/c2ccc3cc(N(C)C)ccc3[n+]2C)c(C)n1-c1ccccc1	/	/	-14	/	/
COc1ccc(C(=O)NCc2ccc3c(c2)CCN3C(=O)c2ccc(Cl)cc2)c(OC)c1	-1	3	-7	3	/
CCOc1ccccc1N1CCN(Cc2ccc(OC)c(OC)c2OC)CC1	-1	-4	-39	-1	-141*
O=[N+]([O-])c1ccc(N2N=C(c3ccccc3)CC2c2ccccc2O)cc1 (configuration not stated)	-9	2	/	63*	/
Cc1onc(-c2ccccc2Cl)c1C(=O)NCc1ccccc1F	-3	-25	5	0	8

From PubChem
